The AC50 is the concentration giving half of the maximal activity seen.

SMILES strings stand for the structures. Results filed as inconclusive are left out. Activity calls are given as the source filed them. Rule for the calls, unless noted: active = hit-call score of the fitted dose curve at least 0.9, where 1 is the maximum; inconclusive = response in the unintended direction; inactive = score below 0.9.

For one test, the target named is THRA (gene 7067) (UniProt P10827). Briefly: TOX21_TRA_COA_Agonist_Followup_ratio: Tox21 Thyroid Hormone Receptor alpha Agonism through Coactivator Recruitment Follow-Up Assay, Ratio (AID 2283948; active = hit-call score of the fitted dose curve at least 0.9, where 1 is the maximum; inactive = score below 0.9). The procedure, abridged: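 First, compound was incubated with 2.5 nM GST-TRα LBD in 0.10% BSA. Next, 200 nM fluorescein-SRC-2 and 2 nM Tb-anti-GST antibody were added. Finally, the 520:495 nm ratio was normalized to DMSO and T3 controls.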
THRA (gene 7067), sequence (P10827 whole entry, looked up, the tested form may be a part): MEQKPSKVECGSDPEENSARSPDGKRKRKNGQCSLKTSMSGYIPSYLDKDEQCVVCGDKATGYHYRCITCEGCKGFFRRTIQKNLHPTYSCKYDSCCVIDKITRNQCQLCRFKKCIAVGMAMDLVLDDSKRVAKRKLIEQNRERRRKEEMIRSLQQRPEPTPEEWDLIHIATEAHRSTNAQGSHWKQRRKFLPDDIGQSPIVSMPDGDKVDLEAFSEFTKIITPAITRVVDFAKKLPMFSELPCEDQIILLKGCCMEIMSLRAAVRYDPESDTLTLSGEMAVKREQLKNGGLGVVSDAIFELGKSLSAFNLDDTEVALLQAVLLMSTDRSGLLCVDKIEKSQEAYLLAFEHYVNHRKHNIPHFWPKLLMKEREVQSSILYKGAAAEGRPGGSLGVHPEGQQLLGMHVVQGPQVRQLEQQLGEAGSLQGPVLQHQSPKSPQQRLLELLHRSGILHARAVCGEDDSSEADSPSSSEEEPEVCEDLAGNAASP

Test [1] has as its target PGR (gene 5241) (UniProt P06401). Briefly: TOX21_PR_BLA_Followup_Antagonist_ratio: Tox21 HEK293 Progesterone Receptor (PR) Antagonism Beta-lactamase Follow-Up Assay, Ratio (AID 2283934).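 Note: PR-UAS-bla HEK293T cells stimulated with 1 nM R5020 agonist for 16 hr.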 The procedure, abridged:
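Antagonist mode used 1 nM R5020 (final) as agonist on a beta-lactamase reporter line in HEK293T cells. Activity was taken from the substrate cleavage ratio after 16 hr exposure.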

The nature of test [2]: TOX21_PR_BLA_Followup_Agonist_viability: Viability Assessment in the Tox21 HEK293 Progesterone Receptor (PR) Agonism Beta-lactamase Follow-Up Assay (AID 2283935).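 Note: signal loss means lower viability so actives are cytotoxic.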 The essentials: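 Multiplexed viability counter-screen: ATP-coupled luciferase signal measured after 30 min at room temperature, following 16 hr compound treatment of PR-UAS-bla HEK293T cells grown in charcoal-stripped serum.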

Test [3] can be described thus: TOX21_PR_BLA_Followup_Antagonist_viability: Viability Assessment in the Tox21 HEK293 Progesterone Receptor (PR) Antagonism Beta-lactamase Follow-Up Assay (AID 2283936).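 Note: hits lower the luminescence signal meaning cytotoxicity.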 The essentials:
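PR-UAS-bla HEK293T cells (3,000/well, 2% charcoal-stripped FBS) given compound plus R5020 agonist, 16 h at 37C. CellTiter-Glo added after bla read, 30 min at room temperature; luminescence loss indicates cytotoxicity.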

Test [4] concerns the target PGR (gene 5241) (UniProt P06401). Description: TOX21_PR_LUC_Followup_Antagonist: Tox21 HEK293 Progesterone Receptor (PR) Antagonism Luciferase Follow-Up Assay (AID 2283938).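 Note: curve fitted upward as signal gain over DMSO baseline despite antagonist label.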 The essentials:
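A follow-up to the PR bla screen using HEK293-PR-A-luc cells, multiplexed with cell viability to flag cytotoxicity. Reporter luminescence after 16 h compound exposure was analysed relative to DMSO.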

Test [5] can be described thus: TOX21_PR_LUC_Followup_Antagonist_viability: Viability Assessment in the Tox21 HEK293 Progesterone Receptor (PR) Antagonism Luciferase Follow-Up Assay (AID 2283940). The essentials: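 Cellular ATP, measured with luciferase-coupled CellTiter-Glo, served as the viability endpoint after HEK293-PR-A-luc cells were exposed to test compounds for 16 h at 37C.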
A short description of test [6]: TOX21_PR_LUC_Followup_Agonist_viability: Viability Assessment in the Tox21 HEK293 Progesterone Receptor (PR) Agonism Luciferase Follow-Up Assay (AID 2283941).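 Note: loss of signal means cytotoxicity so actives lower viability.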 The essentials: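 Luminescent ATP quantitation (CellTiter-Glo) serves as the read-out; a drop flags cytotoxic compounds. Cells are HEK293-PR-A-luc grown in 10% charcoal-stripped FBS, plated 3,000/well, and exposed to compound for 16 h.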

Test [7] can be described thus: CEETOX_H295R_OHPREG_noMTC: CeeTox H295R High-throughput Steroidogenesis Assay for OH-Pregnenolone (OHPREG), maximum tolerated concentration (MTC) filtered results only (AID 2283912; active = hit-call score of the fitted dose curve at least 0.9, where 1 is the maximum; inactive = score below 0.9). The settings on record: actives raise or lower the signal. The procedure, abridged: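 Steroidogenesis in H295R cells (OECD 456, modified): after 48 h forskolin priming and 48 h chemical treatment, secreted 17alpha-hydroxypregnenolone is measured by HPLC-MS/MS. Activity is fitted in both directions against DMSO; concentrations are not filtered by MTT-based MTC.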

Test [8] can be described thus: CEETOX_H295R_OHPROG_noMTC: CeeTox H295R High-throughput Steroidogenesis Assay for OH-Progesterone (OHPROG), maximum tolerated concentration (MTC) filtered results only (AID 2283914; active = hit-call score of the fitted dose curve at least 0.9, where 1 is the maximum; inactive = score below 0.9). The settings on record: actives raise or lower the signal. The procedure, abridged: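 Forskolin 10 uM, 48 h prestim → test cmpd in DMSO (0.1% final), 48 h → medium MTBE extraction → LC-MS/MS quant of 17alpha-OH-progesterone. Bidirectional fit vs DMSO; no MTT-based MTC filtering.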

Test [9] is described as follows: CEETOX_H295R_CORTISOL_noMTC: CeeTox H295R High-throughput Steroidogenesis Assay for Cortisol, maximum tolerated concentration (MTC) filtered results only (AID 2283916; active = hit-call score of the fitted dose curve at least 0.9, where 1 is the maximum; inactive = score below 0.9). The settings on record: actives raise or lower the signal. The procedure, abridged: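 Cortisol secretion measured by LC-MS/MS after 48 h chemical treatment (final 0.1% DMSO) of forskolin-primed (10 uM, 48 h) H295R cells; gain or loss fitted relative to DMSO, without maximum-tolerated-concentration filtering.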

The nature of test [10]: CEETOX_H295R_CORTIC_noMTC: CeeTox H295R High-throughput Steroidogenesis Assay for Corticosterone (CORTIC), maximum tolerated concentration (MTC) filtered results only (AID 2283917; active = hit-call score of the fitted dose curve at least 0.9, where 1 is the maximum; inactive = score below 0.9). The settings on record: actives raise or lower the signal. The procedure, abridged: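 Following OECD 456 with minor changes, H295R cultures received 10 uM forskolin for 48 h, then test chemical at 0.1% DMSO for 48 h. Media steroids were extracted and measured by LC-MS/MS.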

A short description of test [11]: CEETOX_H295R_DOC_noMTC: CeeTox H295R High-throughput Steroidogenesis Assay for DOC, maximum tolerated concentration (MTC) filtered results only (AID 2283918; active = hit-call score of the fitted dose curve at least 0.9, where 1 is the maximum; inactive = score below 0.9). Particulars: actives raise or lower the signal. The procedure, abridged: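 11-Deoxycorticosterone secreted by human adrenal H295R cells quantified by HPLC-MS/MS after 48 h chemical exposure (0.1% DMSO), following 48 h 10 uM forskolin prestimulation. Concentrations not filtered by MTT-derived MTC; bidirectional fitting.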

Test [12] is described as follows: CEETOX_H295R_PROG_noMTC: CeeTox H295R High-throughput Steroidogenesis Assay for Progesterone (PROG), maximum tolerated concentration (MTC) filtered results only (AID 2283920; active = hit-call score of the fitted dose curve at least 0.9, where 1 is the maximum; inactive = score below 0.9). Particulars: actives raise or lower the signal. The procedure, abridged: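 H295R cells; forskolin 10 uM x 48 h prestim; test cpd 48 h, 0.1% DMSO final; media progesterone via LC-MS/MS; bidirectional fit vs DMSO; no MTT-based MTC filter applied.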

The target in test [13] is PGR (gene 5241) (UniProt P06401). Briefly: TOX21_PR_BLA_Followup_Agonist_ratio: Tox21 HEK293 Progesterone Receptor (PR) Agonism Beta-lactamase Follow-Up Assay, Ratio (AID 2283933). The procedure, abridged: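 Agonist-mode follow-up in HEK293T cells carrying a UAS-driven beta-lactamase reporter, grown in 2% charcoal-stripped serum. Compounds act for 16 hr; activity is the ch2/ch1 cleavage ratio, with same-well CellTiter-Glo viability run in parallel.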
PGR (gene 5241), sequence (P06401 whole entry, looked up): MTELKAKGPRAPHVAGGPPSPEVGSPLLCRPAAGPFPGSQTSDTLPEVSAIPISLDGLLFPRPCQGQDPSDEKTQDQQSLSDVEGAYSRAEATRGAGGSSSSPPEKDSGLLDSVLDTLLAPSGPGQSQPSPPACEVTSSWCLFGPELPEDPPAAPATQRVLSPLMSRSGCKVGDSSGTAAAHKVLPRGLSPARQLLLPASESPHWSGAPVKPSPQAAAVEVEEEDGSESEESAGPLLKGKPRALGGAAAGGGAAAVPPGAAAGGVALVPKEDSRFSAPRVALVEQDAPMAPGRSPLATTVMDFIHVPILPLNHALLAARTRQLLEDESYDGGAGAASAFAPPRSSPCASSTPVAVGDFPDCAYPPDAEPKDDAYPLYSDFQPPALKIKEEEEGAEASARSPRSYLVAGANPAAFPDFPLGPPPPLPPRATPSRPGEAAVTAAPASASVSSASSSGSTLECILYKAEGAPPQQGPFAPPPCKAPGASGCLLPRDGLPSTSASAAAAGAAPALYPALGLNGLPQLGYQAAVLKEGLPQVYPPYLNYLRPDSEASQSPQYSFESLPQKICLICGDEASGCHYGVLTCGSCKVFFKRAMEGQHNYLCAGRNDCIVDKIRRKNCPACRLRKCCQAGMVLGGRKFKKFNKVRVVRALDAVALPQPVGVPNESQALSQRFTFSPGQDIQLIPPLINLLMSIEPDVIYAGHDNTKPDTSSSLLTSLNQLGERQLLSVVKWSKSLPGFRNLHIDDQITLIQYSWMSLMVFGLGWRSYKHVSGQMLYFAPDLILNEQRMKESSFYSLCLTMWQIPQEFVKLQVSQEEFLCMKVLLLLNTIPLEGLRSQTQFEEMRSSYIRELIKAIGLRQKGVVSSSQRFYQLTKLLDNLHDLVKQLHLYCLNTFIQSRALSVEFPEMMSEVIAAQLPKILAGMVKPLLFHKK

For test [14] the target is unchanged. Description: TOX21_PR_LUC_Followup_Agonist: Tox21 HEK293 Progesterone Receptor (PR) Agonism Luciferase Follow-Up Assay (AID 2283937; active = hit-call score of the fitted dose curve at least 0.9, where 1 is the maximum; inactive = score below 0.9). The essentials: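 Agonist mode: reporter cells carrying PR-A and luciferase are treated 16 h with test compounds at 37C. Luciferase induction is measured by luminescence and fitted upward against DMSO.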
Test [15] deals with Thyroid hormone receptor alpha (Rattus norvegicus) + Thyroid hormone receptor beta (Rattus norvegicus) (UniProt P18113+P63059). Briefly: TOX21_TR_LUC_GH3_Agonist_Followup: Tox21 GH3 Thyroid Hormone Receptor Agonism Luciferase Follow-Up Assay (AID 2283939). The procedure, abridged: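 Rat GH3 cells (1,500/well) in serum-free assay medium, treated with 15-point series, 92 uM to 5 nM final, for 24 h at 37C. Luciferase via ONE-Glo luminescence; gain of signal fitted against DMSO, T3 positive control.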
Thyroid hormone receptor alpha (Rattus norvegicus) + Thyroid hormone receptor beta (Rattus norvegicus), sequence (P63059 whole entry, looked up): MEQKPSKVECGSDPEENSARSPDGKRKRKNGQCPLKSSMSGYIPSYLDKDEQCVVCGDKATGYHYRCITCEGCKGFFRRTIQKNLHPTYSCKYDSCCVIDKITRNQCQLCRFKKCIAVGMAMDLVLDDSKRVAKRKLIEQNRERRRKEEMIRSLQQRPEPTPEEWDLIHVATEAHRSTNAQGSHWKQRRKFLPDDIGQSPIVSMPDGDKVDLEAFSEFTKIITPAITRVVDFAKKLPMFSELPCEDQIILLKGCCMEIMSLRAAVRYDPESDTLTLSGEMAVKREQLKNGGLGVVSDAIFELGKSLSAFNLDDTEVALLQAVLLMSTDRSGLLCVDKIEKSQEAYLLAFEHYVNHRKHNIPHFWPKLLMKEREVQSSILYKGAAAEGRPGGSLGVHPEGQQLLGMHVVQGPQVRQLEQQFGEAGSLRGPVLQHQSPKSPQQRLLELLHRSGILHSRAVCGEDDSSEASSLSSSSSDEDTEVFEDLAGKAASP
Thyroid hormone receptor alpha (Rattus norvegicus) + Thyroid hormone receptor beta (Rattus norvegicus), sequence (P18113 whole entry, looked up): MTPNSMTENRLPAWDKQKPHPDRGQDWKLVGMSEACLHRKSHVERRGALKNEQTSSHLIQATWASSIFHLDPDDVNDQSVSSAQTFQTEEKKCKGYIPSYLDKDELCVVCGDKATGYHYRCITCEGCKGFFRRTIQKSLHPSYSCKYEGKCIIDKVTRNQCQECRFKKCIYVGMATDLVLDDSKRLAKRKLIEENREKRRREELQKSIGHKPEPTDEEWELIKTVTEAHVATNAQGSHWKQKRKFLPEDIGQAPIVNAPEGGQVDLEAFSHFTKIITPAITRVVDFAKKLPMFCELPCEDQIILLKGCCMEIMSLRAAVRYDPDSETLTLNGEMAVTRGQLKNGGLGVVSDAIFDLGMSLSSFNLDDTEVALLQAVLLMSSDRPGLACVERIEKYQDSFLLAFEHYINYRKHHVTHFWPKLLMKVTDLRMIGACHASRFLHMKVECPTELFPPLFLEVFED

Test [16] is described as follows: CEETOX_H295R_ANDR_noMTC: CeeTox H295R High-throughput Steroidogenesis Assay for Androstenedione (ANDR), maximum tolerated concentration (MTC) filtered results only (AID 2283915; active = hit-call score of the fitted dose curve at least 0.9, where 1 is the maximum; inactive = score below 0.9). Particulars: actives raise or lower the signal. The procedure, abridged: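 H295R cells, passage 10 or below, prestimulated 48 h with 10 uM forskolin, then exposed 48 h to chemical in 0.1% DMSO. Medium androstenedione extracted with MTBE, quantified by HPLC-MS/MS; concentrations not MTC-filtered; bidirectional fit versus DMSO.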

The nature of test [17]: CEETOX_H295R_ESTRADIOL_noMTC: CeeTox H295R High-throughput Steroidogenesis Assay for Estradiol, maximum tolerated concentration (MTC) filtered results only (AID 2283919; active = hit-call score of the fitted dose curve at least 0.9, where 1 is the maximum; inactive = score below 0.9). Particulars: actives raise or lower the signal. The procedure, abridged: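 H295R human adrenal cells pre-stimulated 48 h with 10 uM forskolin, then exposed 48 h to chemical (0.1% DMSO final). Estradiol in medium measured by HPLC-MS/MS after MTBE extraction and dansyl derivatization; bidirectional fit versus DMSO, concentrations not MTT-filtered.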

The nature of test [18]: CEETOX_H295R_ESTRONE_noMTC: CeeTox H295R High-throughput Steroidogenesis Assay for Estrone, maximum tolerated concentration (MTC) filtered results only (AID 2283921; active = hit-call score of the fitted dose curve at least 0.9, where 1 is the maximum; inactive = score below 0.9). Particulars: actives raise or lower the signal. The essentials:
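H295R cells prestimulated 48 h with 10 uM forskolin, then exposed 48 h to chemical in 0.1% DMSO; medium estrone measured by HPLC-MS/MS after MTBE extraction and dansyl derivatization, fitted bidirectionally versus DMSO without MTT-based MTC filtering.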

A short description of test [19]: CEETOX_H295R_TESTO_noMTC: CeeTox H295R High-throughput Steroidogenesis Assay for Testosterone (TESTO), maximum tolerated concentration (MTC) filtered results only (AID 2283924; active = hit-call score of the fitted dose curve at least 0.9, where 1 is the maximum; inactive = score below 0.9). The settings on record: actives raise or lower the signal. The procedure, abridged: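 H295R cells prestimulated 48 h with 10 uM forskolin, then exposed 48 h to chemicals in 0.1% DMSO final. Testosterone in medium quantified by MTBE extraction and HPLC-MS/MS; bidirectional fit versus DMSO, concentrations […] filtered by MTT-based maximum tolerated concentration.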

As to `CC(C)(OO)c1ccccc1`, the result in the test with THRA (gene 7067) was inactive.

For `CC1(C)CCC(Cc2ccc(Cl)cc2)C1(O)Cn1cncn1` (stereo not given), the AC50 with PGR (gene 5241) [1] is 16.8 µM (active); with PGR (gene 5241) [4], 21.6 µM (active). The compound was called inactive in [2], in [3], in test [5] and in test [6].

Consider `CC(C)(c1ccccc1)c1ccc(O)c(C(C)(C)c2ccccc2)c1`, for which, in the test with THRA (gene 7067), the outcome was inactive.

Consider `Oc1ccc(-c2ccccc2)cc1`, for which the AC50 was 29.5 µM (active) with PGR (gene 5241) [1] and 33 µM (active) with PGR (gene 5241) [4]. Further, the result in test [2], in [3] and in test [5] was inactive.

On to `ClC(Cl)=C(Cl)C(Cl)=C(Cl)Cl`, for which the call in test [7], in [8], in test [9], in [10], in test [11] and in test [12] was inactive.

Regarding `C[C@]12CC[C@H](O)CC1=CC[C@@H]1[C@@H]2CC[C@]2(C)C(=O)CC[C@@H]12`, in the test with PGR (gene 5241) [1], the AC50 is 16.1 µM (active). Also, the compound was called inactive (in test [2]; in test [3]; with PGR (gene 5241) [4]; in [5]; in test [6]).

Take `CC12CC1(C)C(=O)N(c1cc(Cl)cc(Cl)c1)C2=O` (stereo not given): the outcome (with PGR (gene 5241) [13]; in the test with PGR (gene 5241) [1]; in test [2]; with PGR (gene 5241) [14]; in the test with PGR (gene 5241) [4]; in test [5]) was inactive. Besides, the compound was called inactive in test [6].

As to `C[C@]12CCC(=O)C[C@@H]1CC[C@@H]1[C@@H]2CC[C@]2(C)[C@@H](O)CC[C@@H]12`, the outcome (with PGR (gene 5241) [1]; in test [2]; in test [3]; in test [5]; in test [6]) was inactive.

As for `CC(C)C1CCC(Cc2ccc(Cl)cc2)C1(O)Cn1cncn1` (stereo not given), the AC50 with PGR (gene 5241) [1] was 15.8 µM (active); in test [2], 75.5 µM (active); with PGR (gene 5241) [4], 22 µM (active). Besides, the compound was called inactive in test [3], in [5] and in test [6].

Regarding `NNC(=S)NN`, the outcome (in test [15]; in the test with THRA (gene 7067)) was inactive.

Consider `c1cc[c]([Hg][c]2ccccc2)cc1`, for which the AC50 was 27.1 µM (active) in test [7]; 32 µM (active) in test [8]; 50 µM (active) in test [16]; 36.9 µM (active) in test [9]; 76.1 µM (active) in test [10]; 2.26 µM (active) in test [11]. Further, the AC50 in test [12] was 21.9 µM (active); in test [19], 67.9 µM (active). Also, the compound was called inactive in test [17] and in test [18].

These data come from PubChem BioAssay (EPA / NIEHS).
